Measurements as given in PubChem BioAssay (NCI).
About 83,000 compounds went through this panel and 20% of them were active in at least one assay; those are over-represented in the sample as a whole.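 Method: cells in 96-well plates; compound added at one concentration; 48 h incubation; percent growth measured; values under 10 scored active.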 A number with no mark means an inactive call. Calls of active or inactive are those of the source.

Key:
Assay in all cases: NCI-60 one-dose screen, 48 h (100 = growth as untreated, 0 = no growth, -100 = all killed)
Details in all cases: 10 µM unless noted
[1] = tested on: DU-145 prostate
[2] = tested on: K-562 leukemia
[3] = tested on: MALME-3M melanoma
[4] = tested on: MDA-MB-231 breast
[5] = tested on: RXF 393 renal
[6] = tested on: SF-268 CNS
[7] = tested on: SF-295 CNS
[8] = tested on: SF-539 CNS
[9] = tested on: UACC-257 melanoma
[10] = tested on: M14 melanoma

| Structure (SMILES) | growth [1] | growth [2] | growth [3] | growth [4] | growth [5] | growth [6] | growth [7] | growth [8] | growth [9] | growth [10] |
| --- | --- | --- | --- | --- | --- | --- | --- | --- | --- | --- |
| O=C(c1cccc(N2CCOCC2)n1)c1c[nH]c2ccccc12 | 99.8% | 103% | 95.1% | 80.2% | 99% | 94.1% | 100% | 88.9% | 87.7% | 94.8% |
| COc1ccc(Oc2ccc(/C=C/C(=O)c3cc4ccccc4oc3=O)cc2)cc1 | 101% | 78.7% | 94.2% | 76% | 100% | 80.9% | 104% | 92.5% | 93.3% | 90.5% |
| Oc1c(I)cc(I)cc1CN(Cc1ccccn1)Cc1ccccn1 | 29% | 14.2% | 17.1% | 33.4% | 46.7% | 19.7% | 23.5% | 4.05% (active) | 1.45% (active) | -16.6% (active) |
| COc1ccc(Nc2ncc(C#N)c(NCCCNC(=O)C3CCC3)n2)cc1 | 60.7% | 50.4% | 78.8% | 56.5% | -4.62% (active) | 30.7% | 76.8% | 28.5% | 113% | 70.9% |
| Nc1c(Cl)cc(/C=C2\C=Cc3ccccc32)cc1Cl | 97.8% | 100% | 119% | 113% | 103% | 105% | 115% | 97.5% | 98.3% | 105% |
| N=C(N)c1ccc(-c2ccc(-c3cc(Cl)cc(Cl)c3)s2)s1 | -72.2% (active) | -52.5% (active) | -13.1% (active) | -55.1% (active) | -84.2% (active) | -43.8% (active) | -69.8% (active) | -60.6% (active) | -46.3% (active) | 1.55% (active) |
| C=C(C)[C@@H]1CC[C@]2(COC3CCCCO3)CC[C@]3(C)[C@H](CC[C@@H]4[C@@]5(C)C=C(C=O)C(=O)C(C)(C)[C@@H]5CC[C@]43C)[C@@H]12 (stereo not given in full) | -94.3% (active) | -24.9% (active) | -75.4% (active) | -37.7% (active) | -85.7% (active) | -67.1% (active) | -95.5% (active) | -74.3% (active) | -28.5% (active) | -62.9% (active) |
| C=C(c1ccc(C(=O)O)c(F)c1)c1cc2c(cc1C)C(C)(C)CCC2(C)C | 108% | 71.9% | 63.6% | 85.7% | 90.9% | 77.9% | 72.8% | 81.1% | 95.8% | 89.4% |
| CN1CCN(c2ccc(NC3=CC(=O)c4ncncc4C3=O)cc2)CC1 | -89.1% (active) | -22.1% (active) | -98.4% (active) | -15.1% (active) | -94.8% (active) | -46.3% (active) | -96.1% (active) | -96.1% (active) | -81.5% (active) | -81.8% (active) |
| CCNC(=O)N1CCc2c(Br)c3c(c(OC)c2C1Cc1ccc(OC)cc1)OCO3 (stereo not given) | 54.5% | 20% | 33.8% | 47.3% | 17% | 43.5% | 25.5% | 22.6% | 65.4% | 11.6% |
| CN1C(=O)/C(=C/c2ccc(C(=O)Nc3ncc(Cc4cc(Cl)ccc4Cl)s3)cc2)SC1=S | 73.7% | 54.7% | 69.4% | 75.7% | 60.1% | 71% | 65.8% | 79.8% | 91.8% | 46.5% |
| C=CN(C(=O)N1CCN(c2cc3c(cc2F)c(=O)c(C(=O)O)cn3C2CC2)CC1)c1nc(-c2ccc(Cl)cc2)cs1 | 81.1% | 47.6% | 89.9% | 76.4% | 53.3% | 44.7% | 58.6% | 67% | 87.6% | 60.2% |
| C=CC(CC(c1ccccc1)(c1ccccc1)c1ccccc1)N(CC)CC (stereo not given) | 58.8% | 25.4% | 54% | 53.4% | 40.6% | 73.9% | 78.8% | 69.1% | 79.3% | 30.1% |
| COc1ccc(-c2nc3ccc(C)cc3c3c2c(=O)n(C)c(=O)n3C)cc1OC | 108% | 107% | 111% | 102% | 99.2% | 100% | 91.3% | 108% | 114% | 109% |
| O=C1CCCCN1c1ccc(C2=NCCCN2)cc1 | 103% | 80.6% | 77.4% | 88.6% | 90.4% | 92% | 85.1% | 64.7% | 111% | 104% |
| CC1(C)CC(=O)C2=C(C1)C(c1ccc(Cl)cc1)n1ncc(C#N)c1N2 (stereo not given) | 108% | 106% | 102% | 93.6% | 107% | 103% | 101% | 87.6% | 101% | 108% |
| COC(=O)c1ccc2c(c1)c1c(C)c3cnccc3c(C)c1n2C | -4.07% (active) | 1.64% (active) | -73.7% (active) | -16.7% (active) | -76.1% (active) | 3.86% (active) | -10.5% (active) | -37.5% (active) | -41.4% (active) | -88.6% (active) |
| N#Cc1ccc(/C=C/c2cn(-c3ccccc3)nc2-c2cccc([N+](=O)[O-])c2)cc1 | 59.5% | 61.2% | 50.3% | 36.1% | 67.1% | 56.5% | 62.5% | 65.7% | 70.2% | 68.8% |
| CC(C)(C)c1ccc(C(=O)N/N=C/c2ccc(O)cc2O)cc1 | 24.5% | 14.2% | 11.9% | 35.1% | -4% (active) | 19.9% | 16.6% | 11.2% | 3.68% (active) | -10.3% (active) |
| COc1ccc(-c2cc(C(=O)N3N=C(c4ccc(N)cc4)CC3c3ccc(Cl)cc3)c3ccccc3n2)cc1 (stereo not given) | 13.9% | 7.4% (active) | 79% | 44.2% | 21.6% | 35% | 21.6% | 5.56% (active) | 55.2% | 9.68% (active) |
| Fc1cccc(CNc2c3ccccc3nc3ccccc23)c1 | 41.7% | 15.7% | 50.5% | 30.6% | 32.8% | 62.1% | 25.2% | 26.9% | 58.1% | 38.8% |
| COCCOC(C)C(/C=N/NC(N)=S)=N/NC(N)=S (stereo not given) | 102% | 37.6% | 94.3% | 68% | 97.2% | 83.4% | 76.2% | 91.9% | 34.5% | 65.5% |
| CCCCn1c(NC(C)=O)c(S(=O)(=O)c2ccccc2)c2nc3ccccc3nc21 | 104% | 69.3% | 98.9% | 109% | 86.8% | 96.7% | 111% | 97.6% | 99.6% | 106% |
| Cc1nc2sc(C(=O)Nc3cccc4ccccc34)c(N)c2cc1C(=O)c1ccccc1 | 18.3% | 9.45% (active) | 58.5% | 15.2% | 22.6% | 53.4% | 10.4% | -12.1% (active) | 72.7% | 12.4% |
| COc1cc(OC)c2c(=O)c3c(CC=C(C)C)cc(OC)c(O)c3oc2c1 | 85% | 61.4% | 114% | 91.1% | 100% | 93.6% | 89.7% | 91.4% | 107% | 91% |
| CC1(C)CC[C@]2(CO)CC[C@]3(C)[C@](O)([C@H](O)C[C@@H]4[C@@]5(C)CCCNC(C)(C)[C@@H]5CC[C@]43C)[C@@H]2C1 | 103% | 10.3% | 101% | 102% | 94.9% | 98.9% | 108% | 97.9% | 96.3% | 96.1% |
| C=C(C)[C@@H]1CC[C@]2(C(=O)Nc3ccccn3)CC[C@]3(C)[C@H](CC[C@@H]4[C@@]5(C)CCCNC(C)(C)[C@@H]5CC[C@]43C)[C@@H]12 | 34.8% | -1.45% (active) | -2.67% (active) | 49.9% | 51.3% | 39.8% | 44.4% | 34.1% | 9.84% (active) | 26.6% |
